# Assay outcomes as filed in PubChem BioAssay.
# The list is not random: actives were taken first. Their share in the collection is about 3.6%.
# LGR2 inh = inhibitors of bursicon-induced Drosophila LGR2 receptor cAMP signaling. HEK293 LGR2, CRE-luciferase, bursicon-stimulated, 4 h. inhibition, % at 9.99 µM. actives 0.35% (n = 380,000). AID 720647;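 active means drop in luminescence signal, shown as inhibition above about 50% in the replicate tests, limit read from the data, passing the limit was not always enough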;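 further: agonist challenge used bursicon conditioned medium at about half maximal strength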
# KKLEB tox = reduces viability of KKLEB cystic fibrosis airway cells | activity change (cytotoxicity), % at 5 µM | AID 602141 | actives 0.36% (n = 360,000) | KKLEB CF airway cells viability, ATPlite luminescence, overnight; active compounds read low; cells stimulated with P. aeruginosa culture filtrate;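 active means corrected activity change at or below -50% at 5 µM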
# HSP90 refold inh = inhibitors of HSP90 luciferase refolding in rabbit reticulocyte lysate. AID 1789. actives 0.91% (n = 290,000). luciferase refolding luminescence, 3 h. inhibition, % at 5.6 µM;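 active means inhibition above the screen-wide mean plus 3 SD, computed separately per campaign, cut at about 16% in these data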;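 further: 0% = DMSO wells and 100% = 60 µM geldanamycin wells; inhibitors lower the luminescence because luciferase stays unfolded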
# CF NFkB inh = cystic fibrosis NF-kB activation inhibition; AID 588850; KKLEB NF-kB-GFP reporter, PAF-induced, GFP fluorescence overnight; actives 0.86% (n = 360,000); inhibition, % at 5 µM;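 active means at least 50% inhibition at 5 µM, scaled per plate between neutral and stimulator controls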;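 further: PAF is a Pseudomonas aeruginosa culture filtrate used as stimulus; plate controls were PAF-stimulated DMSO wells for no effect and unstimulated DMSO wells for full effect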
# Peg3 promoter = Peg3 promoter activity inhibition; HeLa PEG-Prom luciferase reporter, luminescence, overnight; inhibition, % at 20 µM; actives 1.7% (n = 360,000); AID 588405;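 active means inhibition of at least 50% at 20 µM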
# Mdm2-MdmX inh = disrupts the human Mdm2-MdmX interaction | SaOS-2 split-luciferase Mdm2/MdmX complementation, luminescence | O15151+Q00987 | AID 485346 | inhibition, % at 8 µM | actives 3% (n = 330,000);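 active means inhibition of at least 50% at 8 µM in the primary screen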
# HSP90 inh confirm = confirmation of HSP90 inhibitors | shares compounds with HSP90 refold inh | rabbit reticulocyte lysate, luciferase refolding luminescence, 3 h | inhibition, % at 5.9 µM | actives 64% (n = 2,300) | AID 1846; in the data active means inhibition above about 18%;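 further: 0% = vehicle wells and 100% = reference inhibitor wells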
# luciferase ctr = blocks native firefly luciferase in HSP90 counter-screen. shares compounds with HSP90 refold inh. inhibition, % at 5.9 µM. purified native firefly luciferase, luminescence. actives 48% (n = 2,300);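 active means inhibition above the mean inhibition of all tested sample wells plus 3 SD, cut at about 10% in these data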;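 further: 0% = DMSO with luciferase and 100% = wells lacking luciferase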
# Target sequence (P08659 whole entry, looked up): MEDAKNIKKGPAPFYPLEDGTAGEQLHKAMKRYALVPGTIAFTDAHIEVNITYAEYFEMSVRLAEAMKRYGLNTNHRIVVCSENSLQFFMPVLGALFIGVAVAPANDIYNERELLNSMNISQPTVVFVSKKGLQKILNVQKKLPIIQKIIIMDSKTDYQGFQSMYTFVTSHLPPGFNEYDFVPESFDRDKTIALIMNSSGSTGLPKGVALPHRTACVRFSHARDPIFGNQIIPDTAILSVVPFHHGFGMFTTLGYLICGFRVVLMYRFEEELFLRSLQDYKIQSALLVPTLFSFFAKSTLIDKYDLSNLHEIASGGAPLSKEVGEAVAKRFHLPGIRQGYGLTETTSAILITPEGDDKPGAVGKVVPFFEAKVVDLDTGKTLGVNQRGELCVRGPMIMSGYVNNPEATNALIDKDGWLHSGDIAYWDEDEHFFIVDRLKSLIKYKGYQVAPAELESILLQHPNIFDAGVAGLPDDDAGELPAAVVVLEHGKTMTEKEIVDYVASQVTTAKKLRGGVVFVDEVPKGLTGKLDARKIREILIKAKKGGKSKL
# * hit, by the source's call; ? = inconclusive; · = no result shown.
SMILES,LGR2 inh,KKLEB tox,HSP90 refold inh,CF NFkB inh,Peg3 promoter,Mdm2-MdmX inh,HSP90 inh confirm,luciferase ctr
Oc1ccc(-c2csc(Nc3ccccn3)n2)cc1,-86.3,4.5,20.8*,-6.3,-314.6,-173.1,-2.2,-12.0
C/C(=N\Nc1ccc(C(=O)O)cc1)c1ccc(-n2ccnc2)cc1,-11.6,9.5,17.5*,4.3,-179.2,6.1,14.6,-7.5
C[C@@H]1CN([C@H](C)CO)C(=O)c2cc(NC(=O)Nc3ccc(F)cc3)ccc2O[C@@H](C)CCCCO[C@H]1CN(C)Cc1ccccc1,4.1,·,·,·,·,·,·,·
C=CCn1c(C)cc(C(=O)COC(=O)[C@@H](NC(=O)c2ccccc2Cl)C(C)C)c1C,?,-20.6,26.6*,-1.6,-172.7,18.6,53.7*,43.1*
COc1ccc(NC(=O)Nc2nc(C(N)CC(C)C)cs2)cc1 (configuration not stated),9.0,9.9,·,2.1,11.3,·,·,·
COc1ccc(/C=C/C(=O)OC2CCCCC2CN(C)C)cc1 (configuration not stated),18.7,-9.2,20.8*,28.9,-4.4,21.0,1.1,-3.7
COC(=O)C(Cc1ccc(O)cc1)NC(=O)c1ccc2c(c1)OCCO2 (configuration not stated),-18.5,11.8,26.0*,8.2,-236.3,-7.8,40.7*,28.1*
O=C(CNS(=O)(=O)c1ccc(Br)s1)NCc1ccccc1,-11.5,5.9,17.2*,1.3,13.8,6.5,-2.7,-4.7
COc1ccc(-c2cc3nnc(-c4ccccc4)nc3s2)cc1,·,-9.1,21.3*,-9.6,-56.6,31.8,44.5*,43.5*
CC1CCN(c2ccc(-c3cccc(NC(=O)c4ccco4)c3)nn2)CC1,-26.0,-45.4,·,16.1,-116.3,-148.8,·,·
O=C1CN(C(=O)CNCc2ccc(Cl)cc2)c2ccccc2N1,-3.3,13.6,25.5*,-10.1,-1.1,-1.4,-12.7,-11.0
C/C(=N\Nc1ccc(Cl)c(C(=O)O)c1)c1ccc[nH]1,8.0,9.2,34.7*,-22.8,1.7,-9.0,22.4*,-5.1
C[C@@H]1CN([C@@H](C)CO)C(=O)c2cc(NC(=O)Cc3ccccc3)ccc2O[C@H]1CN(C)C(=O)Nc1cccc2ccccc12,1.4,·,·,·,·,·,·,·
COc1cc(OC)c(C(=O)O/N=C(\N)c2ccccn2)cc1OC,-19.4,6.6,-4.9,-27.1,-34.3,46.1,·,·
O=[N+]([O-])c1ccc(N2CCN(c3ccc([N+](=O)[O-])cc3CO)CC2)c(CO)c1,-6.2,1.6,18.5*,0.1,31.7,0.3,5.2,-4.4
COc1ccc2c3c([nH]c2c1)[C@H](CO)N(C(=O)C1CCCCC1)CC31CCN(C)CC1,5.3,·,·,·,·,·,·,·
C=CCn1c(NC(=O)c2ccccc2Cl)c(C#N)c2nc3ccccc3nc21,·,1.9,49.0*,11.5,25.3,20.6,11.8,-0.3
O=C(C[C@H]1C=C[C@@H](NC(=O)C2CCC2)[C@H](CO)O1)NCc1ccncc1,-5.9,·,·,·,·,·,·,·
O=C(Nc1cccc(Cl)c1)N1C[C@@H]2[C@H](c3ccccc31)[C@H](CO)N2C(=O)c1ccncc1,-25.3,·,·,·,·,·,·,·
O=C(Nc1nc2ccccc2[nH]1)c1cccc(F)c1,-24.3,-6.0,26.2*,-8.4,-130.1,-72.8,29.8*,11.8*
N#Cc1ccc(-c2ccc3c(c2)[C@@H]2[C@@H](CCN2S(=O)(=O)c2cccc(F)c2)[C@@H](CO)N3)cc1,3.6,·,·,·,·,·,·,·
O=C(COC(=O)c1cnccn1)c1ccc([N+](=O)[O-])cc1,-0.8,8.0,38.2*,-11.1,5.9,16.3,1.1,-23.5
O=C(CNS(=O)(=O)c1ccc(Br)s1)NCc1ccc(F)cc1,17.5,-7.6,4.8,-0.1,10.2,-0.1,·,·
O=C1CNC[C@H]2[C@@H](c3ccc(C#CC4CCCC4)cc3)[C@@H](CO)N12,14.9,·,·,·,·,·,·,·
C[C@@H]1CN([C@@H](C)CO)C(=O)CCCn2cc(nn2)CO[C@@H]1CN(C)C,2.3,·,·,·,·,·,·,·
SMILES,LGR2 inh,KKLEB tox,HSP90 refold inh,CF NFkB inh,Peg3 promoter,Mdm2-MdmX inh,HSP90 inh confirm,luciferase ctr
C[C@H]1CCCCO[C@@H](CN(C)Cc2ccccc2)[C@@H](C)CN([C@@H](C)CO)C(=O)c2cc(NS(=O)(=O)c3ccc(F)cc3)ccc2O1,0.5,·,·,·,·,·,·,·
CNc1nc(-c2ccc3c(c2)CCN3C(=O)c2ccc(F)cc2)cs1,-104.4,10.5,19.1*,-34.4,-167.3,·,14.2,-23.2
CNc1nnc(-c2ccc(N(C)C)cc2)s1,·,-13.7,19.7*,6.6,-129.7,-13.8,47.1*,37.5*
CC=Cc1ccc2n(c1=O)C[C@H]1[C@H](CO)[C@@H](C(=O)NCC(F)(F)F)N(CC3CC3)[C@@H]21 (mixture of isomers),-3.9,·,·,·,·,·,·,·
O=C(NCC(c1cccs1)N1CCOCC1)c1cc([N+](=O)[O-])cc([N+](=O)[O-])c1 (configuration not stated),-10.5,4.3,2.8,3.4,6.7,-11.4,·,·
O=C(C[C@@H]1CC[C@H]2[C@@H](COC[C@H](O)CN2Cc2ccccc2F)O1)N[C@H]1CCN(Cc2ccccc2)C1,-1.7,·,·,·,·,·,·,·
O=C(NCc1ccccc1)C(=O)Nc1cccc(C(=O)O)c1,83.8*,0.3,41.9*,-6.4,31.4,-23.6,71.3*,73.3*
CC(C)C[C@H]1CN([C@@H](Cc2ccc(O)cc2)CN2CCC[C@@H]2CN2C(=S)NC[C@@H]2Cc2ccccc2)C(=S)N1CC1CCCCCC1,0.8,-5.9,·,3.2,-7.6,·,·,·
O=C(Cc1ccccn1)N[C@H]1CC[C@@H](CCNC(=O)c2cc(Cl)cc(Cl)c2)O[C@@H]1CO,-4.7,·,·,·,·,·,·,·
Cc1cnc(NC(=O)C2COc3ccccc3O2)s1 (configuration not stated),·,-3.6,46.4*,14.3,14.6,-42.7,70.3*,70.5*
CN(C)CC#Cc1ccc([C@@H]2[C@@H](CO)N3C(=O)CN(C(=O)Cc4cccnc4)C[C@H]23)cc1,-16.7,·,·,·,·,·,·,·
Cc1cc(O)c(S(=O)(=O)c2ccccc2)c(C)c1NS(=O)(=O)c1ccccc1,-11.3,-1.2,18.5*,0.8,30.2,7.9,21.0*,-7.8
COc1cc(/C=C2\C(=O)N(CCC#N)N=C2C)c(Br)cc1OC(C)C,·,-3.9,17.6*,21.6,27.2,5.1,1.6,4.2
CN(C)CCC(=O)N1c2ccccc2Sc2ccc(Cl)cc21,10.0,3.2,0.3,10.1,9.4,23.8,·,·
O=[N+]([O-])c1ccc(-c2ccc(C=Nc3cccc4ccccc34)o2)cc1,·,2.1,18.4*,-32.7,-10.2,19.2,0.4,-7.6
Cc1nc(N)sc1-c1csc(Nc2cccc(O)c2)n1,9.0,-4.1,31.3*,21.1,-38.7,-17.9,-4.0,-20.8
O=[N+]([O-])c1ccc(N2CCN(Cc3ccccc3)CC2)s1,-9.3,2.1,2.4,-3.3,-1.2,-8.5,·,·
CNC[C@H]1Oc2c(NS(=O)(=O)c3ccc(C)cc3)cccc2C(=O)N([C@H](C)CO)C[C@H]1C,-7.0,·,·,·,·,·,·,·
O=C(NC1=NCCS1)c1cc2ccccc2o1,·,9.4,33.6*,-11.3,-52.9,-44.3,56.2*,47.4*
